This is an account of results in PubChem BioAssay (NCI).

Among the test systems are NCI-H226 lung; NCI-H322M lung; HOP-62 NSCLC; NCI-H460 lung; HOP-92 NSCLC; A549/ATCC NSCLC; 786-0 renal; COLO 205 colon; DU-145 prostate; K-562 leukemia; MALME-3M melanoma; MDA-MB-231 breast; RXF 393 renal; SF-268 CNS; SF-295 CNS; SF-539 CNS; UACC-257 melanoma; M14 melanoma; HCT-15 colon; NCI-H522 lung.
Holding throughout (experiment): NCI-60 one-dose screen, 48 h (100 = growth as untreated, 0 = no growth, -100 = all killed)
Common to all, as to settings: 10 µM unless noted

Each structure is given as a SMILES string. This is part of a sample that, as a whole, favours compounds with a hit. Of some 83,000 tested, about 20% had one in any assay.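 The test compound was applied at a single concentration to cells in 96-well plates for 48 hours, and percent growth was recorded.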 Unmarked numbers belong to inactive results. Active and inactive are the calls of the source. How the source made its calls: active means growth percent below 10; inactive means the rest.

Take `O=C1NC(=C(Cl)Cl)/C(=N/S(=O)(=O)N2CCCCC2CC2(C(F)(F)F)N=N2)N1` (stereo unspecified): the growth with NCI-H226 lung is 89.7%; in the experiment on NCI-H322M lung, 97.9%; with HOP-62 NSCLC, 96%; with NCI-H460 lung, 84.6%; with HOP-92 NSCLC, -51.6% (active); in the experiment on A549/ATCC NSCLC, 111%. The growth in the experiment with 786-0 renal is -24.7% (active); in the experiment with COLO 205 colon it was -17.5% (active); with DU-145 prostate it was 74%; with K-562 leukemia, 2.72% (active); in the experiment with MALME-3M melanoma, -71% (active); with MDA-MB-231 breast, -21.4% (active). Moreover, the growth was -28.8% (active) with RXF 393 renal; 49.3% in the experiment with SF-268 CNS; 99.3% with SF-295 CNS; -22% (active) in the experiment on SF-539 CNS; 82.6% in the experiment with UACC-257 melanoma; 24.4% with M14 melanoma. Besides, the growth with HCT-15 colon was -67.3% (active).
As to `Clc1ccc2oc3c(OCCCn4ccnc4)c4ccccc4nc3c2c1`, the growth was 88.5% with NCI-H226 lung; 73.2% in the experiment with NCI-H322M lung; 87.4% in the experiment on HOP-62 NSCLC; 32.6% in the experiment with NCI-H460 lung; 53% in the experiment with HOP-92 NSCLC; 62% in the experiment with A549/ATCC NSCLC. Also, the growth in the experiment with 786-0 renal was 46.5%; with COLO 205 colon it was 36%; in the experiment on DU-145 prostate, 64.1%; with K-562 leukemia, 45.2%; in the experiment with MALME-3M melanoma it was 97.9%; with MDA-MB-231 breast, 65.7%. For the same compound, the growth in the experiment with RXF 393 renal was 57.9%; in the experiment with SF-268 CNS, 67.7%; in the experiment on SF-295 CNS, 54%; in the experiment on SF-539 CNS, 65.1%; in the experiment on UACC-257 melanoma, 96.4%; in the experiment on M14 melanoma, 93.6%. Also, the growth in the experiment on HCT-15 colon was 40.4%.
Take `COc1cc(/C=C/C(=O)c2ccc(Cl)cc2)ccc1Oc1nc(NCCO)nc(N2CCOCC2)n1`: the growth in the experiment on NCI-H226 lung was 96.5%; in the experiment on HOP-62 NSCLC it was 92.7%; with NCI-H460 lung it was 106%; in the experiment on HOP-92 NSCLC, 102%; in the experiment on NCI-H522 lung it was 96.8%; in the experiment with A549/ATCC NSCLC it was 103%. For the same compound, the growth was 101% in the experiment with 786-0 renal; 116% in the experiment with COLO 205 colon; 107% in the experiment on DU-145 prostate; 35.9% in the experiment with K-562 leukemia; 93.5% with MALME-3M melanoma; 104% with MDA-MB-231 breast. In addition, the growth in the experiment with RXF 393 renal was 97.8%; in the experiment with SF-268 CNS, 97.6%; with SF-295 CNS it was 101%; in the experiment with SF-539 CNS, 95.9%; with UACC-257 melanoma, 114%; in the experiment with M14 melanoma it was 98.7%. Moreover, the growth in the experiment on HCT-15 colon is 98.2%.
For `CSc1ccc2c(c1)N(C(=O)/C(C#N)=C/c1c[nH]c3ccccc13)c1ccccc1S2`, the growth is 50.4% in the experiment with NCI-H226 lung; 59.9% with HOP-62 NSCLC; 45.5% with NCI-H460 lung; 44.1% in the experiment with HOP-92 NSCLC; 5.48% (active) in the experiment on NCI-H522 lung; 47.3% in the experiment on A549/ATCC NSCLC. In addition, the growth in the experiment with 786-0 renal is 50%; in the experiment with COLO 205 colon it was 40.8%; in the experiment on DU-145 prostate, 51.3%; in the experiment on K-562 leukemia, 16.4%; in the experiment on MALME-3M melanoma, 55.7%; with MDA-MB-231 breast, 53.2%. Further, the growth with RXF 393 renal was 38.8%; with SF-268 CNS it was 55.8%; in the experiment on SF-295 CNS, 15%; with SF-539 CNS it was 7.54% (active); in the experiment with UACC-257 melanoma, 57%; in the experiment on M14 melanoma, 29.5%. The growth in the experiment with HCT-15 colon is 27.3%.
Take `COc1cc(N=Cc2sc(Nc3nccs3)nc2O)cc(OC)c1OC`: the growth in the experiment on NCI-H226 lung was 79.5%; in the experiment on HOP-62 NSCLC, 80.1%; in the experiment with NCI-H460 lung it was 69.9%; in the experiment on HOP-92 NSCLC it was 72.8%; in the experiment on NCI-H522 lung it was 93.6%; in the experiment with A549/ATCC NSCLC, 95.6%. Further, the growth in the experiment on 786-0 renal was 96.6%; in the experiment with COLO 205 colon it was 99.6%; in the experiment with DU-145 prostate, 93.3%; with K-562 leukemia, 84.4%; in the experiment with MALME-3M melanoma it was 79.2%; with MDA-MB-231 breast, 79.1%. Also, the growth was 99.5% in the experiment on RXF 393 renal; 78.8% in the experiment with SF-268 CNS; 69.9% in the experiment with SF-295 CNS; 90.5% in the experiment with SF-539 CNS; 92.6% in the experiment on UACC-257 melanoma; 79.9% in the experiment with M14 melanoma. In addition, in the experiment with HCT-15 colon, the growth is 71.4%.
On to `C#Cc1nc(C2=C(C)C(OC(C)=O)/C(=N/OC(C)=O)C2)cs1` (stereo unspecified), for which the growth is 96.1% with NCI-H226 lung; -46.9% (active) in the experiment with HOP-62 NSCLC; 36.1% in the experiment with NCI-H460 lung; -79.9% (active) with HOP-92 NSCLC; -86.2% (active) with NCI-H522 lung; 69.7% in the experiment with A549/ATCC NSCLC. The growth is -87.9% (active) with 786-0 renal; 51.3% in the experiment with COLO 205 colon; 67% in the experiment with DU-145 prostate; 15.4% with K-562 leukemia; -46.5% (active) in the experiment on MALME-3M melanoma; -69.9% (active) with MDA-MB-231 breast. The growth in the experiment with RXF 393 renal is -19.5% (active); in the experiment with SF-268 CNS, -42.6% (active); in the experiment on SF-295 CNS, -89.8% (active); in the experiment on SF-539 CNS, -90.9% (active); in the experiment with UACC-257 melanoma it was 85.5%; with M14 melanoma, 69.2%. In addition, the growth in the experiment on HCT-15 colon was -11.2% (active).
With `Cc1nc(-c2cc3ccccc3oc2=O)ccc1C(=O)/C=C/c1ccccn1`, the growth in the experiment on NCI-H226 lung is 88.7%; in the experiment on HOP-62 NSCLC it was 103%; in the experiment with NCI-H460 lung, 41.1%; with HOP-92 NSCLC, 80.3%; in the experiment on NCI-H522 lung, 58.6%; with A549/ATCC NSCLC, 66.5%. For the same compound, the growth in the experiment with 786-0 renal was 6.4% (active); in the experiment with DU-145 prostate, 47.3%; in the experiment with K-562 leukemia, 7.22% (active); in the experiment on MALME-3M melanoma it was 88.3%; in the experiment on MDA-MB-231 breast, 12.8%; with RXF 393 renal it was 32.3%. In addition, the growth was 78.5% with SF-268 CNS; 71.1% in the experiment with SF-295 CNS; 2.25% (active) with SF-539 CNS; 101% in the experiment with UACC-257 melanoma; 80.2% with M14 melanoma; -33.3% (active) in the experiment on HCT-15 colon.
For the compound `COc1cc(/C=C/C(=O)c2cc(OC)c(OC)c(OC)c2)ccc1OCc1ccc(F)cc1`, the growth in the experiment on NCI-H226 lung is 49.5%; with HOP-62 NSCLC, 36.2%; with NCI-H460 lung it was 54%; with HOP-92 NSCLC, 44.7%; with NCI-H522 lung, 56.4%; in the experiment with A549/ATCC NSCLC, 51.2%. The growth in the experiment with 786-0 renal is 62.8%; in the experiment with COLO 205 colon, 70%; in the experiment on DU-145 prostate, 58.3%; with K-562 leukemia it was 11.7%; in the experiment on MALME-3M melanoma it was 67.6%; in the experiment with MDA-MB-231 breast, 46.8%. Besides, the growth in the experiment with RXF 393 renal was 77.7%; in the experiment with SF-268 CNS it was 58%; in the experiment on SF-295 CNS, 54.7%; with SF-539 CNS it was 9.22% (active); in the experiment with UACC-257 melanoma it was 79.8%; in the experiment on M14 melanoma it was 71%. For the same compound, the growth in the experiment on HCT-15 colon was 16%.
